Shown are actives, neighbours in structure and some others; about 0.82% of the full set was active somewhere.
eLon inh: inhibitors of E. coli Lon protease. P0A9M0. purified E. coli Lon protease, fluorescence polarization. inhibition, % at 7.94 µM. 0.42% of 360,000 active; in the data active = inhibition above about 13%, passing the limit was not always enough
cardiac RTF act: cardiac RTF calcium sensitization. activation, % at 7.2 µM. 0.24% of 340,000 active. IANBD-labeled TnC RTF fluorescence at EC20 calcium; 0% EC20 calcium, 100% full calcium. P19429+P45379;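 active = activation above the mean over all tested compounds plus 3 SD, cut at about 30% in these data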;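 also: rise in fluorescence read as greater calcium sensitivity of cardiac thin filaments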
RTF Ca sens inh: cardiac RTF calcium desensitization. P19429+P45379. 0.12% of 340,000 active. AID 493244. IANBD-labeled cardiac RTF, Ca2+ fluorescence. inhibition, % at 7.15 µM;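 active = inhibition above the mean inhibition of all tested compounds plus 3 SD, cut at about 17% in these data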;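 also: assay run at fixed EC70 calcium of 1.6 mM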
LANA DNA inh: KSHV C-LANA DNA binding inhibition | inhibition, % at 9 µM | 0.078% of 340,000 active | MBP-C-LANA/FAM-LBS DNA binding, fluorescence polarization;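 active = highest replicate inhibition at or above 60% at 9 µM, even if other replicates fall short; inactive = all replicates below 60% inhibition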
Keap1 Nrf2 FP: inhibitors of human Keap1-Nrf2 protein-protein interaction; Keap1 Kelch-Nrf2 peptide fluorescence polarization, 1536-well; inhibition, % at 9.4 µM; 0.15% of 340,000 active; Q14145; in the data active = inhibition above about 12%;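 also: human Keap1 Kelch domain with fluorescein labeled Nrf2 9mer peptide probe; higher means more block of Keap1 binding to Nrf2 peptide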
Target sequence (Q14145 whole entry, looked up, the tested form may be a part): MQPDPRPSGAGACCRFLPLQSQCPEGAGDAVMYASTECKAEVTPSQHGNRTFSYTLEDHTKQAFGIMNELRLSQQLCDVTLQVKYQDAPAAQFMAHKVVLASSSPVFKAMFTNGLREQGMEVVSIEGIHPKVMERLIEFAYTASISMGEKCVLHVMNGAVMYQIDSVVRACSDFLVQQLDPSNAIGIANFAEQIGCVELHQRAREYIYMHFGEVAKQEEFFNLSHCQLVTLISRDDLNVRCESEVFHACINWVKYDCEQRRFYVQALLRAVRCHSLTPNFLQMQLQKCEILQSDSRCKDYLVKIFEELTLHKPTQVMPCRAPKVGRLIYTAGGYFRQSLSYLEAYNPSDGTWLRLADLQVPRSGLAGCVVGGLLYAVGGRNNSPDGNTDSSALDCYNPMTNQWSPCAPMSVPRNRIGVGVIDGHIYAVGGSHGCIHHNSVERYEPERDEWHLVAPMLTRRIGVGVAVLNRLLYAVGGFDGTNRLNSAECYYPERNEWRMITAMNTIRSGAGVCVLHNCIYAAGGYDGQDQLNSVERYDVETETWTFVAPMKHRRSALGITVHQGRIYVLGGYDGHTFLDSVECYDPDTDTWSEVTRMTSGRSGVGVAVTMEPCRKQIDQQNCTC
RTF Ca inh conf: cardiac RTF calcium sensitivity inhibition, confirmation. shares compounds with RTF Ca sens inh. reconstituted cardiac thin filaments, calcium sensitivity fluorescence. inhibition, % at 7.15 µM. 8% of 360 active. AID 504635; in the data active = inhibition above about 18%
Hits are given with their value; 0 = inactive; - = no result given; ! = a repeat was not active.

SMILES	eLon inh	cardiac RTF act	RTF Ca sens inh	LANA DNA inh	Keap1 Nrf2 FP	RTF Ca inh conf
Cn1c(NCc2cccnc2)nc2cc(-c3cccc(C(=O)NCCO)c3)sc2c1=O	0	-	-	-	-	-
O=C(N=Nc1c(O)[nH]c2ccccc12)Nc1ccccc1	0	0	0	0	0	-
COc1ccc(/C=C/C(=O)c2ccc3c(c2)OCO3)c(OC)c1	0	0	0	0	0	-
CC(=O)NNc1cc(N2CCOCC2)nc(N2CCOCC2)n1	0	0	0	0	0	-
CN(Cc1cn(-c2ccccc2)nc1-c1ccc(F)cc1)C(=O)CCC(=O)O	0	0	17.2	0	0	0
CCOC1=C/C(=C/c2c(N)n3nc(CC(=O)N4CCCC4)sc3nc2=O)C=CC1=O	0	0	0	0	0	-
O=Cc1cc(N=Nc2ccc(S(=O)(=O)O)cc2)ccc1O	0	0	0	0	0	-
CCSc1cc(N2CCCC2)nc(-c2cccc(C)c2)n1	0	0	18.2	0	0	0
COC1=C/C(=C/c2c(N)n3nc(CC(=O)N4CCCC4)sc3nc2=O)C=CC1=O	0	0	0	0	0	-
CC/C(=C(\c1ccc(O)cc1)c1ccc(OCCN(C)C)cc1)c1ccccc1	0	0	17.6	0	0	0
COc1cc(-c2cnc3c(NC=O)cc(-c4ccsc4)cn23)cc(OC)c1OC	0	-	-	-	-	-
COc1ccccc1C=C1CCc2ccccc2C1=O	0	-	-	-	-	-
CCC(Oc1ccccc1)C(=O)Nc1nnc(S(=O)(=O)N2CCCCC2)s1 (stereo unspecified)	0	0	17.6	-	0	0
COc1ccccc1NCC(=O)N/N=C/c1c(O)ccc2ccccc12	0	0	0	0	0	-
CC1(C)OC(C)(C)/C(=C/Nc2ccc(O)cc2)C1=O	0	0	189.8	0	0	0
N=c1c(S(=O)(=O)c2ccccc2)cc2c(=O)n3ccccc3nc2n1C1CCCC1	0	0	0	0	0	-
O=C(N/N=C/c1ccc(F)cc1)c1cc(-c2ccco2)nc2ccccc12	0	0	19	0	0	0
O=C(COC(=O)c1ccccc1C(=O)N1CCN(c2ccccc2)CC1)Nc1ccccc1	0	0	0	0	0	-
CCC(=O)N1Cc2cc(C(=O)Nc3nccs3)nc(-c3cccc(-c4ccccc4OC)c3)c2[C@@H]1CCO	0	-	-	-	-	-
CC(Oc1ccccc1)C(=O)Nc1nnc(S(=O)(=O)N2CCCCCC2)s1 (stereo unspecified)	0	0	0	0	0	-
COc1ccc(-c2nnc(SCc3c(C)noc3C)o2)cc1	0	0	18.2	0	0	0
CCOC(=O)C1=C[C@@H](C2CCCCC2)N(S(=O)(=O)c2ccc([N+](=O)[O-])cc2)[C@H]1c1ccccc1	0	-	-	-	-	-
O=C(NCCc1c[nH]c2ccccc12)C(=O)NCC1OCCN1S(=O)(=O)c1ccccc1 (stereo unspecified)	0	0	18.5	0	0	0
CCOC(=O)[C@]12CCC=C1N(CCC1=CCCCC1)C(=O)[C@H](CC(=O)NCCCCc1ccccc1)C2	0	-	-	-	-	-
CCOc1ccc(C=NNc2ccc(S(=O)(=O)Nc3ccccc3C(=O)O)cc2[N+](=O)[O-])cc1	0	0	0	0	0	-
SMILES	eLon inh	cardiac RTF act	RTF Ca sens inh	LANA DNA inh	Keap1 Nrf2 FP	RTF Ca inh conf
COc1cc(C(=O)N2CCN(C(=O)C3CC3)CC2)cc(OC)c1OC	0	0	20	0	0	0
COCCNC(=O)C1(C)CCN(C(=O)c2ccc(SC(F)(F)F)cc2)C1 (stereo unspecified)	0	-	-	-	-	-
CCCCCCCCCCC[C@@H](C[C@@H]1OC(=O)[C@H]1CCCCCC)OC(=O)[C@H](CC(C)C)NC=O	0	0	20	0	0	0
Cc1ccc(NC(=O)Cn2nnc3ccccc3c2=O)cc1C	0	0	18.3	0	0	0
COc1ccc(S(=O)(=O)N2CCC(C(=O)N[C@H](C(=O)NCc3ccccc3)C(C)C)CC2)cc1	0	-	-	-	-	-
NS(=O)(=O)c1cc(C(=O)O)cc(N2CCCC2)c1Oc1ccccc1	0	0	18.7	0	0	0
COc1ccc(/C=C2\Oc3cc(OC(=O)N4CCOCC4)ccc3C2=O)cc1	0	0	0	0	0	-
CC(C)Cn1c(/C=C/c2ccco2)nc2ccccc21	0	0	17.6	0	0	0
O=C(C1CCCN(S(=O)(=O)c2cccc3nsnc23)C1)N1CCCCCC1 (stereo unspecified)	0	0	17.3	0	0	0
CNC(=O)CN1C(=O)NC2(CCc3ccccc32)C1=O (stereo unspecified)	0	0	0	0	0	-
Cc1ccc(CSc2nnc(SCC(=O)N/N=C/C=C/c3ccccc3[N+](=O)[O-])s2)cc1	0	0	21.4	0	0	0
CCOC(=O)N(C)c1c(CC)nc2c(OCc3ccccc3C)cccn12	0	-	-	-	-	-
COc1ccc(NC(=O)CC23CC4CC(CC(C4)C2)C3)cn1	0	0	17	0	0	0
CCOC1=C2[C@H](c3ccc(CC)cc3)N(S(=O)(=O)c3ccc(C)cc3)C[C@H]2C(C#N)(C#N)C(C#N)(C#N)C1	0	-	-	-	-	-
Cc1ccc(C)c(OCCC(=O)NNC(=O)c2ccccc2)c1	0	0	17	0	0	0
O=C(Nc1ccccc1)c1cc(C2CCCN(C(=O)c3cccs3)C2)on1 (stereo unspecified)	0	-	-	-	-	-
N=C(N)c1ccc(N=Nc2c(O)ccc3c2[nH]c2ccccc23)cc1	0	0	26.2	0	0	29.8
Cc1ccc(C)c(NC(=O)CN(C)C(=O)CSC(C)C(=O)Nc2cc(C)on2)c1 (stereo unspecified)	0	0	19	0	0	0
CCCSc1nnc2c(n1)OC(c1cccn1C)N(C(C)=O)c1ccccc1-2 (stereo unspecified)	0	0	0	0	0	-
Cc1ccccc1C(=O)N/N=C1/SCC(=O)N1Cc1ccccc1	0	0	18.3	0	0	0
CC(C)C[C@H]1CNC(=O)C(=O)N1CC1CCN(CC2CCC(C(C)(C)C)CC2)CC1 (stereo partly specified)	0	0	0	0	0	-
CCOC(=O)[C@]12CCC=C1N(Cc1ccccc1)C(=O)[C@H](CC(=O)N1CCOCC1)C2	0	-	-	-	-	-
COc1cccc(-n2c(C)c3c(OC)cccc(=O)c3c2C)c1	0	0	25	0	0	0
Cn1c(NC(=O)c2ccc(S(=O)(=O)N3CCCCC3)cc2)cc(=O)n(C)c1=O	0	0	17.0	0	0	0
CCc1nnc(NC(=O)OCc2ccccc2)s1	0	0	16.9	0	0	0
SMILES	eLon inh	cardiac RTF act	RTF Ca sens inh	LANA DNA inh	Keap1 Nrf2 FP	RTF Ca inh conf
CC(Sc1nc(=O)cc(N)n1CCc1ccccc1)C(=O)NCc1ccccc1 (stereo unspecified)	0	0	18.8	0	0	0
N#Cc1cc2c(nc1SCc1ccccc1)CCCC2=O	0	0	19.6	0	0	0
CCOC(=O)[C@]12CCC=C1N(CCC1=CCCCC1)C(=O)[C@H](CC(=O)N1CCCCC1)C2	0	-	-	-	-	-
COc1ccc(OC)c(NC(=O)CCNS(=O)(=O)c2ccc3c(c2)CC(C)N3C(C)=O)c1 (stereo unspecified)	0	-	-	-	-	-
O=C(OCC1CC(c2ccccc2)=NO1)c1ccc(Br)cc1 (stereo unspecified)	0	0	17.9	0	0	0
COc1ccc(S(=O)(=O)NCc2cccnc2)cc1NC(=O)c1ccccc1C	0	0	0	0	0	-
